Assay results as given in PubChem BioAssay (NCATS).
Where “and” joins values, the source holds several entries; their conditions need not be identical. Identical values can stand only once. Inconclusive results are not listed. Calls of active or inactive are those of the source. The call rests on the fitted dose curve; in most records, active means well fitted inhibition curve with a large enough effect; inconclusive means small, poorly fitted or top-dose-only effect; inactive means flat fitted curve, though single readings scatter. Where a SMILES comes first, the peptide text is derived from it. [ ]: non-standard residue; d: D form. dPhe(4-Cl) = N[C@H](Cc1ccc(Cl)cc1)C(=O)O; d2Nal = N[C@H](Cc1ccc2ccccc2c1)C(=O)O; dCit = NC(=O)NCCC[C@@H](N)C(=O)O; d3Pal = N[C@H](Cc1cccnc1)C(=O)O

Assay: P-glycoprotein substrates identified in KB-8-5-11 adenocarcinoma cell line, qHTS therapeutic library screen (AID 1346987); further: nearly all actives have a fitted effect of over 65% in size
Settings: KB-8-5-11 (P-gp overexpressing) viability, CellTiter-Glo, 72 h; series mostly up to 44.5 µM; activity change, negative = cytotoxicity: at the top concentration
Procedure, shortened: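 Steps: plate 500 KB-8-5-11 cells/well in DMEM + 10% FCS (colchicine removed); pin compounds in dose-response; incubate 72 h, 37 degree C, 5% CO2; add CellTiter-Glo, 5 min; read luminescence.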
On the % scale 0 is the no-effect control and ±100 the full control effect; potency means the concentration at half of the fitted maximal effect.

Compound	activity change, negative = cytotoxicity	Potency	outcome
COC(=O)C12CCC(C)C(C)C1C1=CCC3C4(C)CCC(OC(C)=O)C(C)(C)C4CCC3(C)C1(C)CC2 (centres undefined)	0.509% [at 17.3 µM] (inactive)		
CN(C)c1nc(NC2CCC(NCCc3ccc(Br)cc3OC(F)(F)F)CC2)nc2ccccc12 (centres undefined)		4.61 µM (active)	
CC(C)=CCC[C@](C)(O[C@@H]1O[C@H](CO)[C@@H](O)[C@H](O)[C@H]1O)[C@H]1CC[C@]2(C)[C@@H]1[C@H](O)CC1[C@@]3(C)CC[C@H](O)C(C)(C)C3[C@@H](O[C@@H]3O[C@H](CO)[C@@H](O)[C@H](O)[C@H]3O)C[C@]12C (some centres undefined)	9.51% [at 17.3 µM] (inactive)		
O=C(O)c1ccccc1NC(=O)N1CCC(c2ccccc2C(F)(F)F)CC1	-11.2% (inactive)		
CC1CCC2(C(=O)O)CCC3(C)C(=CCC4C5(C)CCC(O)C(C)(CO)C5CCC43C)C2C1(C)O (centres undefined)	-2.05% [at 17.3 µM] (inactive)		
CC(=O)N[C@H](Cc1ccc2ccccc2c1)C(=O)N[C@H](Cc1ccc(Cl)cc1)C(=O)N[C@H](Cc1cccnc1)C(=O)N[C@@H](CO)C(=O)N[C@@H](Cc1ccc(O)cc1)C(=O)N[C@H](CCCNC(N)=O)C(=O)N[C@@H](CC(C)C)C(=O)N[C@@H](CCCN=C(N)N)C(=O)N1CCC[C@H]1C(=O)N[C@H](C)C(N)=O (Ac-[d2Nal][dPhe(4-Cl)][d3Pal]SY[dCit]LRP[dA]-NH2)			inactive [at 17.3 µM]
Oc1ccc(CNc2ccccc2F)c2cccnc12		6.51 µM (active)	
C=CC(C)(O)C(O)CC1C(C)(O)C(O)C(O)C2C(C)(C)CCCC21C (centres undefined)	3.66% (inactive)		
O=C1CSc2ccccc2N1Cc1cccc(C(F)(F)F)c1	-24.9% (inactive)		
Cc1cc(C(N)=O)ccc1-n1c(CCC(=O)O)ccc1-c1ccc(-n2ccnc2)cc1			inactive
CC(C)=CCC/C(C)=C/Cc1ccc(O)c(C2OC(=O)c3cc(C(=O)O)cc(O)c32)c1O (centres undefined)	-1.65% [at 17.3 µM] (inactive)		
C=CC[C@]12C[C@@H](OC)C(=O)C(OC)=C1O[C@@H](c1cc(OC)c3c(c1)OCO3)[C@@H]2C	-13.7% [at 17.3 µM] (inactive)		
CC[C@H](NC(=O)[C@H](CS(=O)(=O)CC1CC1)N[C@@H](c1ccc(F)cc1)C(F)(F)F)C(=O)C(=O)NC1CC1	-17.1% (inactive)		
C=C(CO)C12OC1C1(C)C(=CC2=O)C(O)C(O)CC1C (centres undefined)	0.27% (inactive)		
Cc1cc(C)cc(C(=O)NOCCCCCC(=O)NO)c1		1.3 µM (active)	
COc1cc(O)c([C@@H](CC(=O)N2CC(C)CC(C)C2)c2ccc3c(c2)OCO3)c(OC)c1 (some centres undefined)	-16.6% (inactive)		
CCc1c(C)nc2c(-c3cnn(-c4cc(CO)ccn4)c3)c[nH]n2c1=O	8.59% (inactive)		
CC(=O)OC[C@]12[C@H](OC(C)=O)C(=O)[C@@H]3[C@@H](OC(C)=O)[C@@]14O[C@@]3(C)COC(=O)c1cccnc1[C@@H](C)[C@H](C)C(=O)O[C@@H]([C@H](O)[C@@H]2OC(C)=O)[C@]4(C)O	-8.22% [at 17.3 µM] (inactive)		
C=C(C)[C@@H]1CC[C@]2(C)CC[C@]3(C)[C@H](CC[C@@H]4[C@@]5(C)CC[C@@H](O)C(C)(C)[C@@H]5CC[C@]43C)[C@@H]12	-4.26% [at 17.3 µM] (inactive)		
C=C1CCC2C(C)(C)C(O)CCC2(C)C1CCC(C)CCO (centres undefined)	-19.3% (inactive)		

Compound	activity change, negative = cytotoxicity	Potency	outcome
O=C(OC[C@@]1(O)CO[C@@H](O[C@H]2[C@H](Oc3ccc(O)cc3)O[C@H](CO)[C@@H](O)[C@@H]2O)[C@@H]1O)c1ccc(O)cc1	1.59% [at 17.3 µM] (inactive)		
Cc1ccc(C(=O)N(CCCN)C(c2nc3cc(Cl)ccc3c(=O)n2Cc2ccccc2)C(C)C)cc1 (centres undefined)		0.517 µM (active)	
CO[C@H]1/C=C/C=C/C=C/C[C@H](OC(=O)[C@@H](C)NC(=O)C2CCCCC2)[C@H](C)[C@@H](O)/C(C)=C/CCc2cc(O)cc(c2)NC(=O)C1	-19.1% [at 17.3 µM] (inactive)		
OCCc1ccc(O[C@@H]2O[C@H](CO)[C@@H](O)[C@H](O)[C@H]2O)cc1	5.3% (inactive)		
COC(=O)c1ccnc(-c2cc(C(=O)NCCc3ccccc3)ccn2)c1	-1.75% (inactive)		
C=CC(=O)Nc1cccc(CN2C(=O)N(c3c(Cl)c(OC)cc(OC)c3Cl)Cc3cnc(NCCCCN(CC)CC)nc32)c1	1.47% (inactive)		
NC1CCCCN(c2c(F)cc3c(=O)c(C(=O)O)cn(C4CC4)c3c2Cl)C1 (centres undefined)			inactive [at 17.3 µM]
C[C@@H]1CC[C@]2(C(=O)O)CC[C@]3(C)C(=CCC4[C@@]5(C)C[C@@H](O)[C@H](O)[C@@](C)(CO)C5CC[C@]43C)C2[C@]1(C)O (some centres undefined)	0.128% [at 17.3 µM] (inactive)		
C[C@@H]1O[C@@H](O[C@H]2[C@H](O)[C@@H](O[C@@H]3O[C@H](CO)[C@@H](O)[C@H](O[C@@H]4O[C@H](CO)[C@@H](O)[C@H](O)[C@H]4O)[C@H]3O)[C@H](O[C@H]3CC[C@@]4(C)C(=CC[C@@H]5C4CC[C@@]4(C)C5C[C@@H]5OC6(CC[C@@](C)(CO[C@@H]7O[C@H](CO)[C@@H](O)[C@H](O)[C@H]7O)O6)[C@@H](C)[C@@H]54)C3)O[C@@H]2CO)[C@H](O)[C@H](O)[C@H]1O (some centres undefined)	3.17% [at 9.29 µM] (inactive)		
COc1cc(C)c(C(=O)Oc2cc(C)c(C(=O)Oc3cc(C)c(C(=O)NC(C)C(=O)O)c(O)c3)c(O[C@@H]3O[C@H](CO)[C@@H](O)[C@H](O)[C@H]3OC(C)=O)c2)c(OC)c1 (some centres undefined)	9.86% [at 17.3 µM] (inactive)		
C=C(C(=O)OC)C1C(O)CC2(C)C(=O)CCC(O)(CO)C2C1O (centres undefined)			inactive
C[C@H](NC(=O)CCc1nc2ccccc2c(=O)[nH]1)c1ccccc1	-18.6% (inactive)		
CN1CCN(c2ccc(C(=O)Nc3n[nH]c4ccc(Cc5cc(F)cc(F)c5)cc34)c(NC3CCOCC3)c2)CC1		16.4 µM (active) and 13 µM (active)	
CO[C@@H](C)Cn1c(=O)n(C)c2cnc3ccc(-c4cncc(C(C)(C)O)c4)cc3c21		0.651 µM (active)	
COc1ccc(CC2C(=O)NC(C)C(=O)N(C)C3Cc4ccc(cc4)Oc4cc(ccc4OC4OC(CO)C(O)C(O)C4O)CC(C(=O)NC(C)C(=O)NC(C)C(=O)N2C)N(C)C3=O)cc1 (centres undefined)	-5.43% [at 9.29 µM] (inactive)		
C=CC1(C)C=C2C(=O)OC(=O)C3=C(CCCC3(C)C)C2(O)CC1 (centres undefined)			inactive
COC(=O)C1=CO[C@@H](O[C@@H]2O[C@H](CO)[C@@H](O)[C@H](O)[C@H]2O)[C@@H]2C(CO)=CC[C@]12O	1.51% [at 17.3 µM] (inactive)		
CC(C)/C=C1\NC(=O)C(C(C)C)n2c1nc1c(c2=O)C=CC=CO1 (centres undefined)	-12.4% (inactive)		
C/C=C/C=C/C(O)=C1\C(O)=C(C)C(=O)[C@@]2(C)OC(=O)[C@@](C)(NC(=O)/C=C/C(=O)O)[C@@H]12	2.32% [at 17.3 µM] (inactive)		
